From PubChem BioAssay
KB-3-1 cytotox: KB-3-1 parental cell cytotoxicity. KB-3-1 viability, CellTiter-Glo ATP luminescence, 72 h. Potency, µM (highest dose often 46.1 µM), usual class: cytotoxic. 400,000 tested, 1.4% active. AID 1347075; note: nearly all actives have a fitted effect of over 60% in size
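Using CellTiter-Glo luminescence, growth of non-resistant KB-3-1 adenocarcinoma cells is assessed 72 h after pin-tool compound addition at 37 °C. Normalized responses across the concentration series yield fitted curves.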
DT40 TDP1 CPT: growth inhibition of DT40 Tdp1-/-;hTDP1 cells with camptothecin (screen for TDP1 inhibitors). chicken DT40 Tdp1-/-;hTDP1 cells + 20 nM CPT, ATP luminescence, 48 h. Potency, µM (series often up to 46.2 µM), for inactives: at the top dose activity change, negative = growth inhibition, usual class: inhibitors. 420,000 tested, 12% active; note: nearly all actives have a fitted effect of over 55% in size
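Chicken DT40 Tdp1-/- cells complemented with human TDP1, 400 cells/well, exposed to compounds plus 20 nM camptothecin for at least 48 h at 37 C; viability read as ATP content by CellTiter-Glo luminescence.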
HT1080-NT tox: kills 2HG-producing HT-1080-NT fibrosarcoma cells; HT-1080-NT fibrosarcoma viability, CellTiter-Glo ATP luminescence, 48 h; Potency, µM (doses to about 46.1 µM), for inactives: top-dose activity, negative = less viability, hits mostly cytotoxic; 360,000 tested, 1.6% active;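 note: NT is the 2HG producing partner of a matched IDH1 knockdown line; 0% = DMSO-treated cells and -100% = media-only wells without cells; nearly all actives have a fitted effect of over 55% in size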
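Viability of the 2HG-overproducing fibrosarcoma line after 48 hours of compound exposure at 37 degrees C was determined by luminescence with CellTiter-Glo, and concentration-effect curves were then fitted and categorized.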
KB-V1 MDR tox: KB-V1 MDR subline cytotoxicity; Potency, µM (top dose mostly 46.1 µM), hits mostly cytotoxic; 400,000 tested, 3.4% active; KB-V1 MDR cells viability, CellTiter-Glo, 72 h; note: nearly all actives have a fitted effect of over 60% in size
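qHTS viability screen in drug-selected KB-V1 MDR cells: 72 h compound treatment at 37 degrees C, ATP luminescence end point.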
HT1080 IDH1KD tx: HT-1080 IDH1 knockdown cell toxicity (counter line). AID 686971. HT-1080 IDH1 knockdown viability, ATP luminescence, 48 h. Potency, µM (top dose mostly 46.1 µM), for inactives: at the highest dose activity, negative = toxicity, actives largely listed as cytotoxic. 360,000 tested, 2% active;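 note: 0% = DMSO wells and -100% = cell-free medium wells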
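Using the IDH1-knockdown HT-1080 line run in the same batch and compound series as the NT line, viability after 48 h at 37 °C was determined by CellTiter-Glo luminescence and expressed as % activity.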
TDP1 cell noCPT: qHTS for Inhibitors of human tyrosyl-DNA phosphodiesterase 1 (TDP1): qHTS in cells in absence of CPT; AID 686978, 2013; Potency, µM (series often up to 46.2 µM), without a hit: at the highest dose activity change, negative = growth inhibition, actives largely listed as inhibitors; 420,000 tested, 15% active; DT40 Tdp1-/- hTDP1 cells, no CPT, ATP luminescence, 48 h; note: nearly all actives have a fitted effect of over 55% in size
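Stably hTDP1-transfected Tdp1-null chicken DT40 cells were treated with library compounds minus camptothecin and grown for at least 48 hr at 37 °C, after which cellular ATP was quantified by luminescence.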
Active calls of the source: *; i = inactive; ? = inconclusive; . = not tested or not shown. Compounds with a hit are over-represented: about 19% of the library has one in this group of screens. Calls come from the whole dose curve; as a rule, active = well fitted curve in the direction sought with a large enough effect; inconclusive = small, poorly fitted or top-dose-only effect, or another doubt; inactive = no such curve, though single readings can be large; an effect the other way counts as inactive or inconclusive. Unless noted, % is set by controls: 0 for no effect and ±100 for the full control effect; potency is the fitted concentration of half-maximal effect.

SMILES	KB-3-1 cytotox	DT40 TDP1 CPT	HT1080-NT tox	KB-V1 MDR tox	HT1080 IDH1KD tx	TDP1 cell noCPT
CCN(CC)S(=O)(=O)c1ccc(NN=C(C#N)C#N)cc1	i	?	-23.6%	i	-27.3%	?
O=C(C[N+]12CCC(CC1)C(C(O)(c1ccccc1)c1ccccc1)C2)c1ccc(Br)cc1 (stereo not given)	i	14.6µM*	-10.2%	i	-6.9%	7.31µM*
COc1cccc(-c2nn(CCC#N)cc2C(=O)Nc2ccccc2Cl)c1	?	?	-14.0%	?	-16.7%	?
CCCOC(C(=O)OC1CCN(C)CC1)(c1ccccc1)c1ccccc1	.	21.1µM*	.	.	.	11.9µM*
CN1[C@H](CC(=O)c2ccccc2)CCC[C@H]1C[C@@H](O)c1ccccc1	.	13.4%	.	.	.	-20.5%
O=C(NCc1ccc(C(=O)N2CCC3(CC2)OCCO3)cc1)c1ccc2c(c1)OCO2	i	-15.2%	7.5%	i	2.5%	-23.7%
CC(C)CN1CC2(CCN(C(=O)Oc3ccccc3)CC2)C1	.	7.9%	.	.	.	3.2%
CCOC(=O)CNC(=O)CNC(=O)c1nn(-c2ccc(OC)c(Cl)c2)c(=O)c2ccccc12	?	?	-2.6%	i	-3.2%	-4.6%
CCNC(=O)C1CCCN(Cc2cc(C(F)(F)F)ccc2Cl)CC1 (stereo not given)	i	25.9µM*	26.1%	i	22.4%	?
COc1ccccc1-n1c(Cc2ccccc2)nc2ccccc2c1=O	i	1.8%	-1.4%	?	-10.1%	-29.6%
N[C@H](CCCCCP(=O)(O)O)C(=O)O	.	-5.9%	.	.	.	0.5%
COC(=O)C1=C(c2ccc(C(C)=O)cc2)C[C@@H]2CC[C@H]1N2C(=O)N1CCC(C)CC1	i	18.4µM*	4.6%	i	1.2%	20.6µM*
Cc1ccc(N/N=C/c2c(O)n(-c3ccccc3)c(=O)[nH]c2=O)cc1	i	?	?	i	2.91µM*	?
N#CC1C(C#N)C2CCC1C1C2N1c1ccccc1 (stereo not given)	i	-9.6%	1.4%	i	-2.9%	-4.4%
Cc1cc(OCC(=O)NCC(O)c2ccccc2)c2c3c(c(=O)oc2c1)CCCC3 (stereo not given)	i	?	-6.4%	i	-11.3%	18.4µM*
C=CCN1C(=O)/C(=C/c2ccc(N3CCOCC3)o2)C(=O)NC1=S	i	-10.0%	11.8%	i	9.2%	-22.9%
O=C1NC(=O)N(c2ccccc2)C(=O)/C1=C\c1ccccc1[N+](=O)[O-]	i	23.1µM*	-1.1%	i	5.0%	-24.2%
Cc1cccc(CCNCc2cc3ccc(C)cc3[nH]c2=O)c1	i	23.1µM*	-11.7%	i	-10.2%	?
O=C(Nc1ccccc1)N1CC2(CCN(C(=O)Oc3ccccc3)CC2)C1	.	-16.4%	.	.	.	-10.5%
CC1C(=O)OC2CCN3CC=C(COC(=O)[C@](C)(O)[C@]1(C)O)C23 (stereo not given in full)	.	?	.	.	.	-28.1%
COC(=O)C1=C(c2ccc(F)cc2OCc2ccccc2)C[C@@H]2CC[C@H]1N2C(=O)NCCc1ccc(F)cc1	i	?	-29.9%	?	-21.0%	20.6µM*
O=c1c(O)c(-c2ccc(O)c(O)c2)oc2c(O)c(O)cc(O)c12	.	18.4µM*	.	.	.	?
COc1ccc2ccccc2c1CNCCc1ccccc1	i	23.1µM*	-20.3%	i	-7.1%	?
CNC(=O)N(C)c1ccc(C(O)(C(=O)OC)C(F)(F)F)cc1 (stereo not given)	i	10.7%	3.1%	?	12.0%	-7.5%
COc1ccccc1C1SCC(=O)Nc2c1c(C)nn2-c1cccc(C)c1 (stereo not given)	i	?	.	i	.	?
O=C1NCN(c2ccccc2)C12CCN(C(c1ccccc1OC(F)(F)F)c1nnnn1-c1ccc3c(c1)OCCO3)CC2 (stereo not given)	?	?	?	i	?	?
